Source: the supplement of paper PMC11732987, “Enantioselective OTUD7B fragment discovery through chemoproteomics screening and high-throughput optimisation” (Communications Chemistry, 2025)

Key:
Assay in all cases: log2 ratio of Biotin-Ahx-Ub-VS probe labelling (fragment/DMSO); higher = less target engagement (more negative = stronger competition), active = hit call of the paper (q ≤ 0.05, log2 ratio ≤ -1)
Conditions in all cases: compound concentration: 200 uM; treatment time: 3 h
ALG13 = target: T1, ALG13 (UniProt Q9NP73)
T1 sequence (whole entry): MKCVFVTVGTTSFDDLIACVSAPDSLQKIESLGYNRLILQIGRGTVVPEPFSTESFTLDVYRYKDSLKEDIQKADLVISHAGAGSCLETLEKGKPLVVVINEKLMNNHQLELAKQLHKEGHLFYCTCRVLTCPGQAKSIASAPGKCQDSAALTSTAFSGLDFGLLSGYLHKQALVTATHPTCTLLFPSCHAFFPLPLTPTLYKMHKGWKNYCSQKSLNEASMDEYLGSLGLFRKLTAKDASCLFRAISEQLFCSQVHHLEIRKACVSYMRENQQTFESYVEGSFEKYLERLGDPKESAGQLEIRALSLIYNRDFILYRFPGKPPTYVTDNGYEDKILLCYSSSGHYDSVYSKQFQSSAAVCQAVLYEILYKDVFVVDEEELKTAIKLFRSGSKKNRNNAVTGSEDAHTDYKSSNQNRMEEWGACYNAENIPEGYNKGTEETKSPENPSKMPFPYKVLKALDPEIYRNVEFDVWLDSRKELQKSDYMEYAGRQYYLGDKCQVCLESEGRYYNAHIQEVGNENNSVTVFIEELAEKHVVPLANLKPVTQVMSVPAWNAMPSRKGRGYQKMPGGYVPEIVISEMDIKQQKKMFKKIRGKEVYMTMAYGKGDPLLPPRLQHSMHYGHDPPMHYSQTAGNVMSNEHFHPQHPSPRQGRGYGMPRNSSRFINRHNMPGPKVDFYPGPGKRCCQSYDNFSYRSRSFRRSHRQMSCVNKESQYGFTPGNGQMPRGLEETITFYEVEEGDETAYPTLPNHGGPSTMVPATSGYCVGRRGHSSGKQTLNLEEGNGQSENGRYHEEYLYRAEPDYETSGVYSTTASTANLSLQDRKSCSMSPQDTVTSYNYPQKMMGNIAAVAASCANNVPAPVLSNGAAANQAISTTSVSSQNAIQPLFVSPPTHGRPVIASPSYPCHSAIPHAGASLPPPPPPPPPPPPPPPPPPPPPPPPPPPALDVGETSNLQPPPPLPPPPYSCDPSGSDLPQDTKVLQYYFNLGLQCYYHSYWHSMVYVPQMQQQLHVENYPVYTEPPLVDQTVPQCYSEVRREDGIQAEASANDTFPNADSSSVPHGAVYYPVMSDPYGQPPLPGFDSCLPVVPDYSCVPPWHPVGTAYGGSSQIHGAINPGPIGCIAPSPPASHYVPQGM
How it was run: (§1)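 Average log2 ratios of fragment over vehicle were obtained by unpaired t-test from global-median-normalised Spectronaut label-free quantities. Proteins with ≥2 unique peptides were included. HEK293T lysate (495 µg per sample) was treated in triplicate with fragment at 200 µM or vehicle for 3 h, then with Biotin-Ahx-Ub-VS at 0.5 µM final for 1 h, and labelled DUBs were NeutrAvidin-enriched and run by diaPASEF LC-MS/MS.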

ATXN3 = ATXN3 (UniProt P54252)
How it was run: as §1

BAP1 = target: T2, BAP1 (UniProt Q92560)
T2 sequence (whole entry): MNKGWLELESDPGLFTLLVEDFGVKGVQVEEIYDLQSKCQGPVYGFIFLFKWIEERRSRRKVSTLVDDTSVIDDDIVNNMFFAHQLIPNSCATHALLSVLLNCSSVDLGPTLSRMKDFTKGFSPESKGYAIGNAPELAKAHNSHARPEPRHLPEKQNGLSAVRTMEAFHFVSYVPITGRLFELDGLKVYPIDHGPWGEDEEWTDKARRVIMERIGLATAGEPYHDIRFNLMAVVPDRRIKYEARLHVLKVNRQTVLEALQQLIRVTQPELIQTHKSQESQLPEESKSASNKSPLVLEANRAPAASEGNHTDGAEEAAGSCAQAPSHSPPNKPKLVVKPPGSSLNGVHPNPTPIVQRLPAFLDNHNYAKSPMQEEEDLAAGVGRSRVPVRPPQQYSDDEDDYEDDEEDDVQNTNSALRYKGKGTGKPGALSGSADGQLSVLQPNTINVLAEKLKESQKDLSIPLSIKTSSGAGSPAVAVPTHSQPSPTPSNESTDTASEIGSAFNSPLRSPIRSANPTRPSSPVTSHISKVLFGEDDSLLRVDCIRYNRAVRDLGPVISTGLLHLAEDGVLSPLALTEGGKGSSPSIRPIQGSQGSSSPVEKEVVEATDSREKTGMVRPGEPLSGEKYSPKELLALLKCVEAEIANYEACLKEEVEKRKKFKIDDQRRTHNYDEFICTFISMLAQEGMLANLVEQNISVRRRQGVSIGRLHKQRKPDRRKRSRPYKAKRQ
How it was run: as §1

EIF3F = EIF3F (UniProt O00303)
How it was run: as §1

EIF3H = EIF3H (UniProt O15372)
How it was run: as §1

FAM105A = target: T3, FAM105A (UniProt Q9NUU6)
T3 sequence (whole entry): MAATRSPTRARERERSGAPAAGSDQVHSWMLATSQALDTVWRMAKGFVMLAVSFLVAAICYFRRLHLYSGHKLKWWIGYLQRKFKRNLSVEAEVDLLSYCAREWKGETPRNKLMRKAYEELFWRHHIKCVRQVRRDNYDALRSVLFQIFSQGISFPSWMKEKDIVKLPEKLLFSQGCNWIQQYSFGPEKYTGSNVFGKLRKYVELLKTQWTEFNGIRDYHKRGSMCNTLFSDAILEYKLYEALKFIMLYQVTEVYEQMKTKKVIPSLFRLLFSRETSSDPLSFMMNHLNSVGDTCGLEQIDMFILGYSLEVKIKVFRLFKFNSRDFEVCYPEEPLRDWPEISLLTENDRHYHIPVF
How it was run: as §1

OTUB1 = OTUB1 (UniProt Q96FW1)
How it was run: as §1

OTUD4 = target: T4, OTUD4 (UniProt Q01804)
T4 sequence (whole entry): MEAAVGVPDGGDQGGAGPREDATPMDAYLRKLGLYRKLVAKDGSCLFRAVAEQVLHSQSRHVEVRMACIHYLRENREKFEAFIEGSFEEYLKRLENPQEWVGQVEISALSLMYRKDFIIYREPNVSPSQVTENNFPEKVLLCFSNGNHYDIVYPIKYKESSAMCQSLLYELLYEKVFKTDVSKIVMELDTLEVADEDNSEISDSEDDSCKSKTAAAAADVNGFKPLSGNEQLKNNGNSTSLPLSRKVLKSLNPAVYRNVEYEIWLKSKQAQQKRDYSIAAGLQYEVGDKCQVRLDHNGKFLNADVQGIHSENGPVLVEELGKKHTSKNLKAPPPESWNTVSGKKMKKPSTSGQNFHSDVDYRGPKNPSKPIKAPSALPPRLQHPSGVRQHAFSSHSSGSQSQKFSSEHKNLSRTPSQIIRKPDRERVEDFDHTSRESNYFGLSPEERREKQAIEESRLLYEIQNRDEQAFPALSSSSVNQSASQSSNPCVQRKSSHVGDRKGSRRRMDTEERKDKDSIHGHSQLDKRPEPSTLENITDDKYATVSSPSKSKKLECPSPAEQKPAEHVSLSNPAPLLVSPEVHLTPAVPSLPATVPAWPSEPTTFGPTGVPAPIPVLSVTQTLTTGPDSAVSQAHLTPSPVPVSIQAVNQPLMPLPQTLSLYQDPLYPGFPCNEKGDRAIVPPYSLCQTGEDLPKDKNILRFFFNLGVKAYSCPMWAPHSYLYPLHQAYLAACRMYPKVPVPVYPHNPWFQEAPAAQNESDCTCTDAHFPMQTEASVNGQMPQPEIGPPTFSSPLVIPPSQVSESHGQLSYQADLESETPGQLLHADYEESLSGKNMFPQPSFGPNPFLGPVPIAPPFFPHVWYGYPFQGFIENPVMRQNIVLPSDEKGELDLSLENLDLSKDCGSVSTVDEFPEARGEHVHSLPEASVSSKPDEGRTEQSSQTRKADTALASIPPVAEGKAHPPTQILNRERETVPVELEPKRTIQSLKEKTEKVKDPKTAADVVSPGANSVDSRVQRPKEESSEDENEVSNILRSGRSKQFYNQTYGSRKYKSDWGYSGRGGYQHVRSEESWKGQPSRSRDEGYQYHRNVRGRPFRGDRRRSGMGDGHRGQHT
How it was run: as §1

OTUD5 = target: T5, OTUD5 (UniProt Q96G74)
T5 sequence (whole entry): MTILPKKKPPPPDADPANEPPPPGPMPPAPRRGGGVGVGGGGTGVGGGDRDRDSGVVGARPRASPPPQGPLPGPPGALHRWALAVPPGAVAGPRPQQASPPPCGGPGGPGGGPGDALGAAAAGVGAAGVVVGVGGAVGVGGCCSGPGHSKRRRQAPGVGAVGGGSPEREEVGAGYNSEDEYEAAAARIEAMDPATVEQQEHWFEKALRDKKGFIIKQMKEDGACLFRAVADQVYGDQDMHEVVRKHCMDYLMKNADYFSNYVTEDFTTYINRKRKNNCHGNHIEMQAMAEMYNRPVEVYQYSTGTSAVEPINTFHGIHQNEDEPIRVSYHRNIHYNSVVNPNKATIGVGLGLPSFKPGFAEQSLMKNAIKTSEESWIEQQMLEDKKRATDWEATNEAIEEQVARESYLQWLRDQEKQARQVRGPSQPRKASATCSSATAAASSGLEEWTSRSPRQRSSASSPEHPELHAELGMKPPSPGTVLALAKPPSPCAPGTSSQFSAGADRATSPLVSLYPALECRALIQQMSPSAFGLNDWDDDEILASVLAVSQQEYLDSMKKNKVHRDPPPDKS
How it was run: as §1

Measured: log2 ratio of Biotin-Ahx-Ub-VS probe labelling

Chain of OTUB1 (Q96FW1 whole entry): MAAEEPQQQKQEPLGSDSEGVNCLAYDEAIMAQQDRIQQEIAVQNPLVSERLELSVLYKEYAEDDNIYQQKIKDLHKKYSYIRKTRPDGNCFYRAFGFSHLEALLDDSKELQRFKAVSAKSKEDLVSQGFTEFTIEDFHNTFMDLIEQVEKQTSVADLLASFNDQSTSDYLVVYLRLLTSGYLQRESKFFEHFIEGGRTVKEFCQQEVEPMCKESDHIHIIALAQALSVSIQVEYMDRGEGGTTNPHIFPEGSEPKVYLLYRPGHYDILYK
Chain of EIF3F (O00303 whole entry): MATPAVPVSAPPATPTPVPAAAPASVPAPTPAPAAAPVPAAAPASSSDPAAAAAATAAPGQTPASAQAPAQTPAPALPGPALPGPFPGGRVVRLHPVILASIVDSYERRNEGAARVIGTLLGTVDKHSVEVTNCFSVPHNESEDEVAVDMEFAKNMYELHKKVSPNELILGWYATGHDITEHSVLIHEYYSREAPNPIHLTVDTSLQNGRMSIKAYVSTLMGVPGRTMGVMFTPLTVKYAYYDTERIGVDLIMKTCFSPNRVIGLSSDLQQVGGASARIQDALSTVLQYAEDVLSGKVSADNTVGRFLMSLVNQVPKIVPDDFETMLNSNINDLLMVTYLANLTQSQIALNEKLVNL
Chain of EIF3H (O15372 whole entry): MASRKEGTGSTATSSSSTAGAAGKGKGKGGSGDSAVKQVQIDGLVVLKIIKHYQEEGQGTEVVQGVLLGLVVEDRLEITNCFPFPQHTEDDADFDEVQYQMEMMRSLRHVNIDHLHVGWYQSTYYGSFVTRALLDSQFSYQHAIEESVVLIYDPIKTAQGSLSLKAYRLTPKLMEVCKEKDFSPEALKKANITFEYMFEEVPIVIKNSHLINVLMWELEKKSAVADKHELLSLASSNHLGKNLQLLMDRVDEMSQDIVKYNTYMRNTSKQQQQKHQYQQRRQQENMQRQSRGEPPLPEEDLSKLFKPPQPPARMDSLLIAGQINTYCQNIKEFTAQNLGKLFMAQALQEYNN
Chain of ATXN3 (P54252 whole entry): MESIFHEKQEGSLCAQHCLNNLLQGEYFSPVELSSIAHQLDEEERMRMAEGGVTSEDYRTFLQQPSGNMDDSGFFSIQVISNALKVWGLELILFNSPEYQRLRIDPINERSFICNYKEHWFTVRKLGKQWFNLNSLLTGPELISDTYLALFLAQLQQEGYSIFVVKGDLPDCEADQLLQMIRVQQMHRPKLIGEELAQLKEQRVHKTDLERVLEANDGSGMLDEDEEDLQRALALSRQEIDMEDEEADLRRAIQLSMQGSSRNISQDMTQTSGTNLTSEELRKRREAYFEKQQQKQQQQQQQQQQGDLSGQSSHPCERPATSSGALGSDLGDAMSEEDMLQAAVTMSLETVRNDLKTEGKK

O=C(CCl)N1CCCCC12CCOCC2
active: BAP1 -1.05
inactive: ALG13 0.112 | ATXN3 -0.355 | EIF3F -0.323 | EIF3H -0.162 | FAM105A 0.208 | OTUB1 -0.126 | OTUD4 -0.484 | OTUD5 -0.461
